The term inhibition denotes the relative decrease from the control value, in per cent.

This passage reports growth inhibition, inhibition and outcome results from PubChem BioAssay.

Values without a mark were called inactive. For some assays here: Results with a measured potency or affinity are listed apart. Activity calls are given as the source filed them. Unless noted, the rule behind the calls is not given here.

The nature of experiment [1]: antimalarial activity against Dd2 strain (AID 2302;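 active = growth inhibition above 50% at the single 2 µM test dose, taken to imply half-maximal potency below 2 µM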;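 note: 0% = DMSO untreated growth and 100% = chloroquine plus artemisinin killed control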). The settings on record: P. falciparum Dd2 in RBCs, LDH growth readout, 72 h; at 2 µM; hits give high values.
Experiment [2] can be described thus: HepG2 cytotoxicity, primary screen, cytotoxicity control for P. falciparum antimalarial project, cell-based, ATP luminescence (AID 2303;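 active = inhibition above 50%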;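 note: 0% = DMSO wells and 100% = digitonin-killed cells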). To be noted: HepG2 viability, 24-48 h, at 10 µM, hits give high values.
Experiment [3] addresses L-lactate dehydrogenase (Plasmodium falciparum (isolate CDC / Honduras)) (UniProt Q27743). The experiment can be described thus: PfLDH activity inhibition – cell lysate, 3D7 strain, counter-screen for P. falciparum growth inhibition project (AID 2304).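 Note: 0% = vehicle and 100% = reference inhibitor.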 The settings on record: P. falciparum 3D7 crude extract, LDH APAD/NBT absorbance; at 2 µM; hits give high values. (In general: A counterscreen serves to expose hits that act by an unwanted route or on another target.)

Experiment [4] in a line: inhibition of 3D7 malaria parasite growth – strain 3D7 (AID 2306).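 Note: 0% = DMSO wells and 100% = chloroquine plus artemisinin control wells.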 The settings on record: P. falciparum 3D7 erythrocytic growth, LDH absorbance, 72 h; at 2 µM; hits give high values.
Experiment [5] concerns the target Calcium-dependent protein kinase 1 (Plasmodium falciparum (isolate 3D7)) (UniProt P62344). Put plainly: PfCDPK1 kinase inhibitors, biochemical, TCAMS library (AID 1159585; cut-off not given, nearly all actives have IC50 up to about 0.98 µM;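 note: inhibitors leave more ATP so luminescence rises with inhibition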). The settings on record: recombinant PfCDPK1, Kinase-Glo ATP depletion luminescence. (Kinase-Glo measures the ATP left after a reaction by luminescence.)
In experiment [6] the target is Plasmodium falciparum protein kinase 6 (PK6, PF3D7_1337100) (UniProt Q8IDW1). Put plainly: PfPK6 kinase inhibitors, biochemical, TCAMS library (AID 1159586). The settings on record: recombinant PfPK6, Kinase-Glo ATP depletion luminescence.
Sequence of Plasmodium falciparum protein kinase 6 (PK6, PF3D7_1337100) (Q8IDW1 1-305): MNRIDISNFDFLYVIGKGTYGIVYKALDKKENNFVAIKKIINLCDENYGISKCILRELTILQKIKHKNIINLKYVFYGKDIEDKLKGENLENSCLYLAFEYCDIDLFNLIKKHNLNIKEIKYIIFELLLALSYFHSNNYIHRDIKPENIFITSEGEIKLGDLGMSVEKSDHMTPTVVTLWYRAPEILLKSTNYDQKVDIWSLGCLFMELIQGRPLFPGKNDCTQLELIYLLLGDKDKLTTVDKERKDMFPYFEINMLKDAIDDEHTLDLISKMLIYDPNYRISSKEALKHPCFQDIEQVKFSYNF
The target of experiment [7] is Protein kinase 7 (PK7), Plasmodium falciparum 3D7 (PF3D7_0213400) (UniProt Q7YTF7). Put plainly: inhibition of Plasmodium PK7 catalytic activity – biochemical, TCAMS antimalarial set, Kinase-Glo luminescence (AID 1159587). The settings on record: recombinant PfPK7, Kinase-Glo ATP depletion luminescence.
Sequence of Protein kinase 7 (PK7), Plasmodium falciparum 3D7 (PF3D7_0213400) (Q7YTF7 1-343): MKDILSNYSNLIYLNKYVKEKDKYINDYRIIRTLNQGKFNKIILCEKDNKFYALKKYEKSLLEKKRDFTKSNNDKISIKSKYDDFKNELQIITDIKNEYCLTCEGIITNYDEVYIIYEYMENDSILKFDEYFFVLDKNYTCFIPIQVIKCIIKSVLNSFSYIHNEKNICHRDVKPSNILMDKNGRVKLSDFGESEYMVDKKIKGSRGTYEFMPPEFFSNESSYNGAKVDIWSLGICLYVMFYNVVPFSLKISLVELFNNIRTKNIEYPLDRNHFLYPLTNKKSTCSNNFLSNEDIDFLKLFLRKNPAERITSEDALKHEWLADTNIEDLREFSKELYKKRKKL
Experiment [8] has as its target Calcium-dependent protein kinase 4 (Plasmodium falciparum (isolate 3D7)) (UniProt Q8IBS5). Put plainly: PfCDPK4 kinase inhibitors, biochemical, TCAMS library (AID 1159588; cut-off not given, nearly all actives have IC50 up to about 0.91 µM). To be noted: recombinant PfCDPK4, Kinase-Glo ATP depletion luminescence.

Sequence of L-lactate dehydrogenase (Plasmodium falciparum (isolate CDC / Honduras)) (Q27743 whole entry, looked up): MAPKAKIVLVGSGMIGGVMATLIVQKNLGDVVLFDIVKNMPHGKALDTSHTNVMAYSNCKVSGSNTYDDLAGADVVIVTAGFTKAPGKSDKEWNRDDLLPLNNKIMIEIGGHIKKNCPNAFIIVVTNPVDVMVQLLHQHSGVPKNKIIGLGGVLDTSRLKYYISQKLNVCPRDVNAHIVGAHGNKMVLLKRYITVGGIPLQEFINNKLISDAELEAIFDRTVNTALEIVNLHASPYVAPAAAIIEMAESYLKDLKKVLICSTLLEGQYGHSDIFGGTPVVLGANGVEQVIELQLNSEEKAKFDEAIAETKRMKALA
Sequence of Calcium-dependent protein kinase 4 (Plasmodium falciparum (isolate 3D7)) (Q8IBS5 whole entry, looked up): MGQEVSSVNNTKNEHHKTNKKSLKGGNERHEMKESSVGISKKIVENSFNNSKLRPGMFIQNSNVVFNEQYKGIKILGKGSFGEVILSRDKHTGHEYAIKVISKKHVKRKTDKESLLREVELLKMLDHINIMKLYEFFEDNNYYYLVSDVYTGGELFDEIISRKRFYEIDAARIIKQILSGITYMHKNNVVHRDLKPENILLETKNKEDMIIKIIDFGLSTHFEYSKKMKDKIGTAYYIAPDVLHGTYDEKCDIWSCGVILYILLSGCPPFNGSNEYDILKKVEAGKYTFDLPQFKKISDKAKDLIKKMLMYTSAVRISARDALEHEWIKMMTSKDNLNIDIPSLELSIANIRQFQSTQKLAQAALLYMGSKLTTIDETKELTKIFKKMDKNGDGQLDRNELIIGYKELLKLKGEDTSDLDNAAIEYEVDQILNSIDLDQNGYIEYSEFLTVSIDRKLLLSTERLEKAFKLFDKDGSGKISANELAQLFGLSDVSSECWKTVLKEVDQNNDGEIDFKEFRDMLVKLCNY
Sequence of Calcium-dependent protein kinase 1 (Plasmodium falciparum (isolate 3D7)) (P62344 whole entry, looked up): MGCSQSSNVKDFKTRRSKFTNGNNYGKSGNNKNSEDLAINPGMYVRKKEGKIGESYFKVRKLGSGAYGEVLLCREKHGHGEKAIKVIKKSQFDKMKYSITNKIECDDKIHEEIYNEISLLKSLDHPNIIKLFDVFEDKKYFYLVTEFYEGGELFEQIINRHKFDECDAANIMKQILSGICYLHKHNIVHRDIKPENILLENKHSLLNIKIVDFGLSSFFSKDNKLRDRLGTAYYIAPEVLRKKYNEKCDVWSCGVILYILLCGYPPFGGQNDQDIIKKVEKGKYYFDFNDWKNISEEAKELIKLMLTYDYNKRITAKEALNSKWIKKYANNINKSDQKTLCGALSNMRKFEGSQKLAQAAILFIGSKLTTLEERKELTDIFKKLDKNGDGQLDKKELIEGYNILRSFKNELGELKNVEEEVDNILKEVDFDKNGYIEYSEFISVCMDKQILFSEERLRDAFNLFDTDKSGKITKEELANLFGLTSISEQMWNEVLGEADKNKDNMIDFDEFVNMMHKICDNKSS

As for `CC(C)[C@H](NC(=O)c1ccc(O)c(-c2ccc(Cl)c(Cl)c2)c1)C(=O)NC1CCCCCC1`, the growth inhibition in experiment [1] and in experiment [4] was 99% (active) in each case. The inhibition was -4% in experiment [2] and -2% in experiment [3]. Also, the result in experiment [5], in experiment [6], in experiment [7] and in experiment [8] was inactive.
For `Cc1ccccc1C1CCN(C2CCC(NC(=O)/C=C/c3cccc(Cl)c3)CC2)CC1` (configuration not stated), the growth inhibition was 34% in experiment [1] and 98% (active) in experiment [4]. In addition, the inhibition was 70% (active) in experiment [2] and -3% in experiment [3]. In addition, the outcome in experiment [5], in experiment [6], in experiment [7] and in experiment [8] was inactive.
On to `COc1ccc(-c2cnc(N)c(-c3ccc(O)c(OC)c3)c2)cn1`, for which the growth inhibition was 98% (active) in experiment [1] and 97% (active) in experiment [4]. The inhibition in experiment [2] is 23%; in experiment [3] it was -1%. Further, the result in experiment [5], in experiment [6], in experiment [7] and in experiment [8] was inactive.
Turning to `COc1cc(NC(=O)CCCCCCCN2CCN(C)CC2)c2ncccc2c1`, the values for the growth inhibition in experiment [1] and in experiment [4] were 83% (active) and 95% (active), respectively. Also, the inhibition is 2% in experiment [2] and 1% in experiment [3]. In addition, the outcome in experiment [5], in experiment [6], in experiment [7] and in experiment [8] was inactive.
